Laboratory results reported in PubChem BioAssay (NCATS).
Results filed as inconclusive are left out. Calls of active or inactive are those of the source. The call rests on the fitted dose curve; in most records, active means well fitted curve in the direction sought with a large enough effect; inconclusive means small, poorly fitted or top-dose-only effect, or another doubt; inactive means no such curve, though single readings can be large; an effect the other way counts as inactive or inconclusive.

assay: qHTS of pediatric cancer cell lines to identify multiple opportunities for drug repurposing: Confirmatory screen for MG 63 (6-TG R) cells (AID 1347119); conditions: MG-63 (6-TG resistant) osteosarcoma viability; series mostly up to 45.9 µM; activity change, negative = cytotoxicity: at the top concentration; further: nearly all actives have a fitted effect of over 55% in size;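 on activity change, negative = cytotoxicity: plate controls were DMSO neutral control for no effect and bortezomib for full effect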
Method in brief: (§1)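 Cells (500-1,000/well) in growth media were settled 5 h at 37 degrees C, then given compounds for 48 h. Viability was read as CellTiter-Glo luminescence. Primary runs used MIPE at 11 points (0.78 nM-46 µM) and NPC at 8 points (0.59 nM-46 µM); follow-ups used 11 points.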
Potency means the concentration at half of the fitted maximal effect.

Structure (SMILES) | activity change, negative = cytotoxicity | Potency
CN1C[C@H](C(=O)N[C@]2(C)O[C@@]3(O)[C@@H]4CCCN4C(=O)[C@H](Cc4ccccc4)N3C2=O)C[C@@H]2c3cccc4[nH]cc(c34)C[C@H]21 | -13.6% (inactive) | –
C[n+]1cc2c3c(ccc2c2ccc4cc5c(cc4c21)OCO5)OCO3 | – | 1620 nM (active)
CN/C(=C\[N+](=O)[O-])NCCSCc1ccc(CN(C)C)o1 | 10.3% (inactive) | –
NCCCNCCSP(=O)(O)O | 6.09% [at 9.58 µM] (inactive) | –

assay: qHTS of pediatric cancer cell lines to identify multiple opportunities for drug repurposing: Confirmatory screen for control Hh wild type fibroblast cells (AID 1347121); conditions: viability qHTS; series mostly up to 45.9 µM; activity, negative = cytotoxic: at the top concentration; further: nearly all actives have a fitted effect of over 70% in size;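 on activity, negative = cytotoxic: plate controls were DMSO for no effect and bortezomib for full effect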
Description: (§2) Drug repurposing or repositioning has been offered as a strategy for drug development in oncology programs. This approach has special potential for childhood cancers and other rare or orphan diseases, where the expected return on new drug development has been a disincentive to pharmaceuticals.
(§3) In this project we exploit the poly-pharmacology of drugs to discover new indications via phenotypic screening of a panel of 19 well-characterized cell lines derived from solid tumors seen in children and adolescents. The goal is to identify approved drugs with previously unrecognized anticancer properties that has the potential to reveal new mechanisms and biological processes involved in carcinogenesis or drug resistance. We employed a titration-based paradigm (quantitative high-throughput screening or qHTS), where all compounds were tested at multiple concentrations for their effect on cell viability. Concentration-response curves (CRCs) were derived directly from the primary screen, and both potency and efficacy values were used to identify compounds with robust bioactivity profiles. We screened the NIH Chemical Genomics Center (NCGC) Pharmaceutical Collection (NPC) and Mechanism Interrogation Plate (MIPE) small molecule collections of approved and investigational compounds against these cell lines; and measured metabolically active cells after 48 hours of compound treatment as a proxy for cell viability.
(§4) Assay Submitter: Nathalia J. Martinez, National Center for Advancing Translational Sciences, National Institutes of Health, Rockville, MD, USA; email: natalia.martinez@nih.gov
[1] Shen, M et al. Quantitative high-throughput phenotypic screening of pediatric cancer cell lines identifies multiple opportunities for drug repurposing. Oncotarget 2017 Dec 19;9(4):4758-4772. PMID 29435139.
The cells were obtained from University of North Carolina (UNC), Pediatric Preclinical Testing Program (PPT), and Coriell Institute (CI).
qHTS cell viability assay:
Cells were assayed in growth media at a density of 500-1,000 cells/well. Five microliters of cells were dispensed into 1,536-well, white, solid-bottom, TC-treated plates (Greiner Bio One) using a multidrop dispenser and incubated at 37 degrees C, 5% CO2, under a humidified atmosphere for 5 hours. Twenty-three nanoliters of compounds and controls (neutral control DMSO or positive control bortezomib at final concentration of 2.3 µM) were subsequently transferred by Kalypsys pintool. […] After a 15 min incubation at room temperature, samples were analyzed for luminescence intensity using a ViewLux High-throughput CCD imager equipped with clear filters.

Structure (SMILES) | activity, negative = cytotoxic | Potency
Nc1nc(N)c2nc(-c3ccccc3)c(N)nc2n1 | 11.7% (inactive) | –
CN1C[C@H](C(=O)N[C@]2(C)O[C@@]3(O)[C@@H]4CCCN4C(=O)[C@H](Cc4ccccc4)N3C2=O)C[C@@H]2c3cccc4[nH]cc(c34)C[C@H]21 | -1.37% (inactive) | –
C[n+]1cc2c3c(ccc2c2ccc4cc5c(cc4c21)OCO5)OCO3 | – | 4560 nM (active)
NCCCNCCSP(=O)(O)O | 0.865% [at 9.58 µM] (inactive) | –

assay: qHTS of pediatric cancer cell lines to identify multiple opportunities for drug repurposing: Confirmatory screen for U-2 OS cells (AID 1347122); conditions: U-2 OS osteosarcoma cell viability; series mostly up to 45.9 µM; activity change, negative = cytotoxicity: at the top concentration; further: nearly all actives have a fitted effect of over 65% in size;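 on activity change, negative = cytotoxicity: plate controls were DMSO for no effect and bortezomib for full effect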
Description: as §2, §3, §4
[1] Shen, M et al. Quantitative high-throughput phenotypic screening of pediatric cancer cell lines identifies multiple opportunities for drug repurposing. Oncotarget 2017 Dec 19;9(4):4758-4772. PMID 29435139. […]
Cells were assayed in growth media at a density of 500-1,000 cells/well. […] After a 15 min incubation at room temperature, samples were analyzed for luminescence intensity using a ViewLux High-throughput CCD imager equipped with clear filters.

Structure (SMILES) | outcome | Potency | activity change, negative = cytotoxicity
CN1C[C@H](C(=O)N[C@]2(C)O[C@@]3(O)[C@@H]4CCCN4C(=O)[C@H](Cc4ccccc4)N3C2=O)C[C@@H]2c3cccc4[nH]cc(c34)C[C@H]21 | inactive | – | –
C[n+]1cc2c3c(ccc2c2ccc4cc5c(cc4c21)OCO5)OCO3 | – | 1440 nM (active) | –
CN/C(=C\[N+](=O)[O-])NCCSCc1ccc(CN(C)C)o1 | – | – | 15.8% (inactive)

assay: qHTS of pediatric cancer cell lines to identify multiple opportunities for drug repurposing: Confirmatory screen for Rh41 cells (AID 1347123); conditions: Rh41 rhabdomyosarcoma cells, viability/cytotoxicity qHTS; series mostly up to 45.9 µM; activity change, negative = cytotoxic: at the top concentration;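 further: 48 h compound exposure; nearly all actives have a fitted effect of over 60% in size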;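 on activity change, negative = cytotoxic: plate controls were DMSO for no effect and bortezomib for full effect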
Method in brief: as §1

Structure (SMILES) | activity change, negative = cytotoxic | Potency
Nc1nc(N)c2nc(-c3ccccc3)c(N)nc2n1 | -26.5% (inactive) | –
CN1C[C@H](C(=O)N[C@]2(C)O[C@@]3(O)[C@@H]4CCCN4C(=O)[C@H](Cc4ccccc4)N3C2=O)C[C@@H]2c3cccc4[nH]cc(c34)C[C@H]21 | – | 3290 nM (active)
C[n+]1cc2c3c(ccc2c2ccc4cc5c(cc4c21)OCO5)OCO3 | – | 2290 nM (active)
CN/C(=C\[N+](=O)[O-])NCCSCc1ccc(CN(C)C)o1 | 17.1% (inactive) | –
C[C@]12CC[C@@H]3c4ccc(O)cc4C[C@@H](CCCCCCCCCS(=O)CCCC(F)(F)C(F)(F)F)[C@H]3[C@@H]1CC[C@@H]2O (stereo partly specified) | – | 8270 nM (active)

assay: qHTS of pediatric cancer cell lines to identify multiple opportunities for drug repurposing: Confirmatory screen for RD cells (AID 1347124); conditions: RD rhabdomyosarcoma cell viability; series mostly up to 45.9 µM; activity change, negative = cytotoxic: at the top concentration;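 further: cells exposed to compound for 48 h before viability readout; nearly all actives have a fitted effect of over 65% in size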; on activity change, negative = cytotoxic: on the % scale 0 is the no-effect control and ±100 the full control effect
Method in brief: as §1

Structure (SMILES) | activity change, negative = cytotoxic | Potency
Nc1nc(N)c2nc(-c3ccccc3)c(N)nc2n1 | -10.4% (inactive) | –
CN1C[C@H](C(=O)N[C@]2(C)O[C@@]3(O)[C@@H]4CCCN4C(=O)[C@H](Cc4ccccc4)N3C2=O)C[C@@H]2c3cccc4[nH]cc(c34)C[C@H]21 | 4.28% (inactive) | –
C[n+]1cc2c3c(ccc2c2ccc4cc5c(cc4c21)OCO5)OCO3 | – | 1820 nM (active)
C[C@]12CC[C@@H]3c4ccc(O)cc4C[C@@H](CCCCCCCCCS(=O)CCCC(F)(F)C(F)(F)F)[C@H]3[C@@H]1CC[C@@H]2O (stereo partly specified) | 10.4% (inactive) | –
C[C@]12C=CC(=O)C=C1CC[C@H]1[C@@H]3C[C@@H](O)[C@](O)(C(=O)CO)[C@@]3(C)C[C@H](O)[C@@]12F | – | 7370 nM (active)
